The campaign covered roughly 37,000 compounds. About 2,800 (7.6%) were called active. Inconclusive results (about 1%) are left out. No stated cut-off is given here; in the data, active means inhibition above about 80%; inconclusive means no clear call, values can overlap the other calls; inactive means below that. This excerpt belongs to a sample that is enriched for actives.

The nature of the assay: NOMO-1 AML cell viability reduction, primary screen, STK33 inhibitor project, CellTiter-Glo luminescence (AID 2330). Conditions: NOMO-1 AML viability, 72 h, active compounds read high, concentration not given here.
With `O=C(NCc1ccccn1)C(=O)Nc1cccc(Cl)c1Cl`, the inhibition is -11.7% (inactive).

For `COc1ccc(NC(=O)N(C)C[C@@H]2Oc3c(NS(=O)(=O)c4ccc(OC)cc4)cccc3C(=O)N([C@H](C)CO)C[C@@H]2C)cc1`, the inhibition was 14.6% (inactive).

As to `CC[C@H]1CN2CCc3cc(OC)c(OC)cc3[C@@H]2C[C@@H]1C[C@H]1NCCc2cc(OC)c(OC)cc21`, the inhibition is 144% (active).

With `Cc1ccc2c(c1)CCCN2S(=O)(=O)c1cc(OCC(N)=O)c(C)cc1Cl`, the inhibition was 93.4% (active).

Turning to `O=c1[nH]c(CSCCO)nc2c1C1(CCCCC1)Cc1ccccc1-2`, the inhibition is 8.91% (inactive).

Regarding `COc1ccc(NC(=O)N(C)C[C@@H]2Oc3ccc(NS(C)(=O)=O)cc3C(=O)N([C@@H](C)CO)C[C@@H]2C)cc1`, the inhibition was 22.3% (inactive).

For the compound `C[C@H](CO)N1C[C@H](C)[C@H](CN(C)C)Oc2ccc(NC(=O)Nc3ccc(F)cc3)cc2CC1=O`, the inhibition is -3.06% (inactive).

Turning to `O=C(CSc1nnc(-c2ccccc2)c(-c2ccccc2)n1)Nc1ccccc1`, the inhibition was 1.52% (inactive).

With `Cc1noc(C)c1NC(=O)Nc1cccc2c1O[C@H](CN(C)C(=O)Nc1ccccc1)[C@@H](C)CN([C@H](C)CO)C2=O`, the inhibition was 30.8% (inactive).

With `C[C@@H]1CN([C@@H](C)CO)C(=O)Cc2cc(NC(=O)Nc3ccc4c(c3)OCO4)ccc2O[C@@H]1CN(C)CC1CCCCC1`, the inhibition was 88.2% (active).

Consider `C[C@H]1CN([C@@H](C)CO)C(=O)Cc2cc(NC(=O)Cc3cn(C)c4ccccc34)ccc2O[C@H]1CN(C)Cc1ccccc1`, for which the inhibition is 7.92% (inactive).

In the case of `O=[N+]([O-])c1cccc(NC(=S)Nc2nn(Cc3ccc(Cl)cc3Cl)cc2Cl)c1`, the inhibition is 111% (active).

With `Cc1ccc(S(=O)(=O)N(C)C[C@H]2Oc3ccc(NC(=O)Nc4cccc5ccccc45)cc3CC(=O)N([C@H](C)CO)C[C@H]2C)cc1`, the inhibition is 23.8% (inactive).

As for `N#C/C(=C\c1ccc(O)c(O)c1)C(=O)NCc1ccccc1`, the inhibition was 133% (active).

As for `O=C(Nc1ccc(C23CC4CC(CC(C4)C2)C3)cc1)c1cccs1`, the inhibition is 1.68% (inactive).

As for `CC1CCC(C(C)C)C(=O)/C1=C\c1ccc(NC(=O)CCC(=O)O)cc1` (configuration not stated), the inhibition was 10% (inactive).

Regarding `C[C@@H]1CN([C@@H](C)CO)C(=O)c2cccc(NS(=O)(=O)c3ccccc3)c2O[C@@H]1CN(C)S(=O)(=O)c1ccc(F)cc1`, the inhibition is 65% (inactive).

Consider `COC(=O)C(C)N(C(=O)c1ccccc1[N+](=O)[O-])c1c(C)cccc1C` (configuration not stated), for which the inhibition is 3.25% (inactive).

Consider `C[C@H](CO)N1C[C@H](C)[C@H](CN(C)C(=O)Nc2ccc(C(F)(F)F)cc2)Oc2ccc(NC(=O)Nc3ccccc3)cc2C1=O`, for which the inhibition was 85.9% (active).

Consider `Cc1ccc(S(=O)(=O)Nc2ccc3c(c2)C(=O)N([C@@H](C)CO)C[C@@H](C)[C@@H](CN(C)Cc2ccncc2)O3)cc1`, for which the inhibition is 22.8% (inactive).

For `CC(C)NC(=O)Nc1cccc2c1O[C@@H](CN(C)S(=O)(=O)c1ccc(F)cc1)[C@@H](C)CN([C@H](C)CO)C2=O`, the inhibition is -7.11% (inactive).

Take `C[C@@H]1CN([C@H](C)CO)C(=O)c2cccc(NC(=O)NC3CCCCC3)c2O[C@@H]1CN(C)CC1CCCCC1`: the inhibition was -0.946% (inactive).

Take `C[C@@H]1CN([C@H](C)CO)C(=O)Cc2cc(NS(=O)(=O)c3cccs3)ccc2O[C@@H]1CN(C)Cc1ccc(C(=O)O)cc1`: the inhibition is -19.7% (inactive).

With `O=c1n(Cc2ccccc2)c2ccccc2n1Cc1ccccc1`, the inhibition was 23% (inactive).

Consider `C[C@@H]1CCCCO[C@@H](CN(C)C)[C@@H](C)CN([C@H](C)CO)C(=O)c2cc(NC(=O)c3ccncc3)ccc2O1`, for which the inhibition is 17.5% (inactive).

On to `Oc1c(Cl)cc(Cl)c(Cl)c1Cc1c(O)c(Cl)cc(Cl)c1Cl`, for which the inhibition is 107% (active).

For `COc1ccc(OC)c(NC(=O)Cn2cc(C(=O)C3CC3)c3ccccc32)c1`, the inhibition is -2.38% (inactive).

Take `C[C@@H]1CN([C@H](C)CO)C(=O)c2cccc(NC(=O)Nc3cccc4ccccc34)c2O[C@@H]1CN(C)C(=O)Nc1cccc2ccccc12`: the inhibition is 10.3% (inactive).

Turning to `CSC1=N/C(=C\C=C\c2cccs2)C(=O)S1`, the inhibition was 123% (active).

As to `CC(C)NC(=O)Nc1ccc2c(c1)C(=O)N([C@H](C)CO)C[C@H](C)[C@@H](CN(C)S(C)(=O)=O)OCCCC[C@@H](C)O2`, the inhibition is 34% (inactive).

For `C[C@@H]1CN([C@H](C)CO)C(=O)Cc2cc(NC(=O)Nc3ccccc3)ccc2O[C@H]1CN(C)Cc1ccc(Cl)c(Cl)c1`, the inhibition was 30.1% (inactive).

In the case of `C[C@@H]1CC[C@]2(C)[C@H](CC[C@@H](O)[C@]2(C)O)[C@@]1(C)CC(=O)c1ccoc1`, the inhibition was 9.78% (inactive).

`COc1ccc(S(=O)(=O)Nc2ccc3c(c2)C(=O)N([C@@H](C)CO)C[C@H](C)[C@@H](CN(C)Cc2ccc(C(F)(F)F)cc2)O3)cc1`: the inhibition is 33.8% (inactive).

Consider `CC(C)=CCCC1(C)C=Cc2c(ccc3c2[nH]c2cc(O)c(C)cc23)O1` (configuration not stated), for which the inhibition is 108% (active).

Turning to `O=C(Cn1cc(C(=O)C2CC2)c2ccccc21)Nc1ccccc1Cl`, the inhibition is 3.17% (inactive).

Regarding `O=C(CSc1nnc(-c2ccco2)n1-c1ccccc1)Nc1ccc(F)cc1`, the inhibition is 3.32% (inactive).

For the compound `C[C@@H]1CN([C@@H](C)CO)C(=O)Cc2cc(NC(=O)Nc3cccc4ccccc34)ccc2O[C@@H]1CN(C)CC1CCCCC1`, the inhibition was 117% (active).

In the case of `Cc1ccc(S(=O)(=O)Nc2ccc3c(c2)CC(=O)N([C@@H](C)CO)C[C@@H](C)[C@@H](CN(C)S(=O)(=O)c2ccccc2)O3)cc1`, the inhibition was 5.59% (inactive).

In the case of `Cc1ccc(C)c(S(=O)(=O)NC(C)C(=O)Nc2ccc(Br)cc2F)c1` (configuration not stated), the inhibition was 1.68% (inactive).

Turning to `Cc1cc(C(=O)Nc2cccc3c2O[C@@H](CN(C)Cc2ccc4c(c2)OCO4)[C@@H](C)CN([C@@H](C)CO)C3=O)n(C)n1`, the inhibition is 9.25% (inactive).

Take `Cc1cc(Cl)c(S(=O)(=O)Nc2ccc3c(c2)OCCO3)cc1OCC(N)=O`: the inhibition is 20.2% (inactive).

Turning to `Cc1ccc(C)c(OCC(=O)Nc2ccccc2C#N)c1`, the inhibition was 15.4% (inactive).

On to `Cc1noc(C)c1NC(=O)Nc1cccc2c1O[C@@H](CN(C)Cc1ccc3c(c1)OCO3)[C@@H](C)CN([C@@H](C)CO)C2=O`, for which the inhibition was 13.5% (inactive).

Regarding `Cc1ccc(NC(=O)COc2ccccc2C)c([N+](=O)[O-])c1`, the inhibition is -19.4% (inactive).

Take `Oc1ccc(CN2CCCC2)c2cccnc12`: the inhibition was 141% (active).

For the compound `O=C(CSc1nc2ccccc2o1)Nc1ccccn1`, the inhibition was 2.56% (inactive).

For the compound `O=C(c1cc([N+](=O)[O-])ccc1NCc1cccnc1)N1CCOCC1`, the inhibition was -0.79% (inactive).

In the case of `O=C(NCc1ccco1)c1ccc2c(c1)C(=O)N(Cc1cccnc1)C2=O`, the inhibition was 20% (inactive).

With `S=C(NCC1CC1)Nc1ccc(Cl)cc1`, the inhibition was 34.8% (inactive).

For `Cc1ccc(-n2nnnc2-c2cnn(-c3ccccc3)c2C)cc1`, the inhibition is 29.6% (inactive).

Regarding `C[C@H]1CN([C@@H](C)CO)C(=O)Cc2cc(NC(=O)Nc3ccc4c(c3)OCO4)ccc2O[C@H]1CN(C)Cc1ccc(C(=O)Nc2ccccc2N)cc1`, the inhibition is 127% (active).

For `O=[N+]([O-])c1ccc(NCCNCc2cccnc2)cc1`, the inhibition was -20% (inactive).

With `CCn1c(SCC(=O)O)nnc1-c1ccc(OC)cc1`, the inhibition is -32.5% (inactive).

Take `O=C(CN1C(=O)c2ccccc2S1(=O)=O)Nc1ccc(F)c(F)c1`: the inhibition was 36.7% (inactive).

With `CC(C)NC(=O)Nc1ccc2c(c1)C(=O)N([C@@H](C)CO)C[C@@H](C)[C@H](CN(C)Cc1ccc(Cl)c(Cl)c1)O2`, the inhibition is 44.5% (inactive).

For `C[C@H]1CN([C@@H](C)CO)C(=O)Cc2cc(NC(=O)Nc3ccc(C(F)(F)F)cc3)ccc2O[C@H]1CN(C)Cc1ccc(C(=O)O)cc1`, the inhibition is 12.6% (inactive).

Regarding `C[C@@H]1CN([C@@H](C)CO)C(=O)c2cccc(NS(=O)(=O)c3cccs3)c2O[C@H]1CN(C)Cc1ccncc1`, the inhibition is -14.5% (inactive).

For the compound `C[C@H]1CN([C@@H](C)CO)C(=O)Cc2cc(NC(=O)Nc3ccc(C(F)(F)F)cc3)ccc2O[C@@H]1CN(C)S(=O)(=O)c1ccc(Cl)cc1`, the inhibition is 105% (active).

With `C[C@@H]1CN([C@@H](C)CO)C(=O)c2cccc(NS(=O)(=O)c3ccc(F)cc3)c2O[C@H]1CN(C)C(=O)NC1CCCCC1`, the inhibition was 4.03% (inactive).

On to `C[C@H](CO)N1C[C@H](C)[C@H](CN(C)S(C)(=O)=O)Oc2c(NC(=O)c3ccc(-c4nccs4)cc3)cccc2C1=O`, for which the inhibition was 1.84% (inactive).

For `C[C@H]1CN([C@@H](C)CO)C(=O)c2cc(NC(=O)Nc3cccc4ccccc34)ccc2O[C@@H]1CN(C)C`, the inhibition is -2.04% (inactive).

`COc1ccc(CN(C)C[C@H]2Oc3c(NS(=O)(=O)c4ccc(Cl)cc4)cccc3C(=O)N([C@H](C)CO)C[C@@H]2C)cc1`: the inhibition was -1.33% (inactive).

The values above are taken from PubChem BioAssay AID2330 (Broad Institute, 2010).
